According to ChEMBL document CHEMBL2218924, “A broad activity screen in support of a chemogenomic map for kinase signalling research and drug discovery” (Biochem J, 2013):

Tests used:
[1] = biological target: Serine/threonine-protein kinase PAK 4 (Homo sapiens) (UniProt O96013); conditions: at 1 µM
[2] = biological target: Serine/threonine-protein kinase PAK 4 (Homo sapiens) (UniProt O96013); conditions: at 10 µM
[3] = biological target: Serine/threonine-protein kinase PAK 6 (Homo sapiens) (UniProt Q9NQU5); conditions: at 1 µM
[4] = biological target: Serine/threonine-protein kinase PAK 6 (Homo sapiens) (UniProt Q9NQU5); conditions: at 10 µM
[5] = biological target: Activated CDC42 kinase 1 (Homo sapiens) (UniProt Q07912); conditions: at 1 µM
[6] = biological target: Activated CDC42 kinase 1 (Homo sapiens) (UniProt Q07912); conditions: at 10 µM
[7] = biological target: ALK tyrosine kinase receptor (Homo sapiens) (UniProt Q9UM73); conditions: at 1 µM
[8] = biological target: ALK tyrosine kinase receptor (Homo sapiens) (UniProt Q9UM73); conditions: at 10 µM
[9] = biological target: T1, Activin receptor type-1B (Homo sapiens) (UniProt P36896); conditions: at 1 µM
T1 sequence (whole entry): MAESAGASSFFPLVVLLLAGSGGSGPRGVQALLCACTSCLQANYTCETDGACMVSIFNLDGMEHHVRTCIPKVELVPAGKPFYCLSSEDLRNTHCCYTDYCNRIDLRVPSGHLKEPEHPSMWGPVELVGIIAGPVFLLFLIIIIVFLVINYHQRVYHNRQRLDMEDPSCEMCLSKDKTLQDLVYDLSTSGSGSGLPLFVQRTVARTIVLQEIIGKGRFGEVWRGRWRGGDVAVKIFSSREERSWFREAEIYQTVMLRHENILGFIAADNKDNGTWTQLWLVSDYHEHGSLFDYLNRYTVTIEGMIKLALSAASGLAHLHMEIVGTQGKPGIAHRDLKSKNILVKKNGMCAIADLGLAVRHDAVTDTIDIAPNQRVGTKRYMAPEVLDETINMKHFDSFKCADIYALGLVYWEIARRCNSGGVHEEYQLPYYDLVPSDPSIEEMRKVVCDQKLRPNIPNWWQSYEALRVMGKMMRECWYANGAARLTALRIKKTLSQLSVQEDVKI

[10] = biological target: T2, AMP-activated protein kinase (AMPK) alpha-1/beta-1/gamma-1 (Homo sapiens) (UniProt P54619+Q9Y478+Q13131); conditions: at 1 µM
[11] = biological target: T2, AMP-activated protein kinase (AMPK) alpha-1/beta-1/gamma-1 (Homo sapiens); conditions: at 10 µM
[12] = biological target: T3, AMP-activated protein kinase, AMPK (Homo sapiens) (UniProt P54646+O43741+P54619+Q9UGJ0+Q9Y478+Q13131+Q9UGI9); conditions: at 1 µM
[13] = biological target: T3, AMP-activated protein kinase, AMPK (Homo sapiens); conditions: at 10 µM
[14] = biological target: T4, NUAK family SNF1-like kinase 1 (Homo sapiens) (UniProt O60285); conditions: at 1 µM
T4 sequence (whole entry): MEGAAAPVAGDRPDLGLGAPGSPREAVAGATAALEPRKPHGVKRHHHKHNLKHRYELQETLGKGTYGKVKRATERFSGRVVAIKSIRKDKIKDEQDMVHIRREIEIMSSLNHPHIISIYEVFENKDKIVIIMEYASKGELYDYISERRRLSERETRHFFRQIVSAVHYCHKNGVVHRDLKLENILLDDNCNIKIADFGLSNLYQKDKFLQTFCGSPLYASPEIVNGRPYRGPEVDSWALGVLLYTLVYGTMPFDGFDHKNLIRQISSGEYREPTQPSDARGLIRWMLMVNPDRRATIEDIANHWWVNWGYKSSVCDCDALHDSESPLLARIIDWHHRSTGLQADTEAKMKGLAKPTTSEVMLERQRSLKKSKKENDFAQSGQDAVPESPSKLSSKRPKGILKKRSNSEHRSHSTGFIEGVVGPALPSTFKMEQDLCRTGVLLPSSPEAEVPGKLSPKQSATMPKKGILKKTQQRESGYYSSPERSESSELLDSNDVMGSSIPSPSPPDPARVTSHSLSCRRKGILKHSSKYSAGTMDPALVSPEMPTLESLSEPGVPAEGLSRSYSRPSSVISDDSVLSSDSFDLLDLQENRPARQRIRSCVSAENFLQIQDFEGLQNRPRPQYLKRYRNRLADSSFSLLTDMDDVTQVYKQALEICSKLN

[15] = biological target: T4, NUAK family SNF1-like kinase 1 (Homo sapiens); conditions: at 10 µM
[16] = biological target: Serine/threonine-protein kinase PAK 5 (Homo sapiens) (UniProt Q9P286); conditions: at 1 µM
[17] = biological target: Serine/threonine-protein kinase PAK 5 (Homo sapiens) (UniProt Q9P286); conditions: at 10 µM
[18] = biological target: PAS domain-containing serine/threonine-protein kinase (Homo sapiens) (UniProt Q96RG2); conditions: at 10 µM
[19] = biological target: T1, Activin receptor type-1B (Homo sapiens); conditions: at 10 µM
[20] = biological target: T5, Mitogen-activated protein kinase kinase kinase 5 (Homo sapiens) (UniProt Q99683); conditions: at 1 µM
T5 sequence (whole entry): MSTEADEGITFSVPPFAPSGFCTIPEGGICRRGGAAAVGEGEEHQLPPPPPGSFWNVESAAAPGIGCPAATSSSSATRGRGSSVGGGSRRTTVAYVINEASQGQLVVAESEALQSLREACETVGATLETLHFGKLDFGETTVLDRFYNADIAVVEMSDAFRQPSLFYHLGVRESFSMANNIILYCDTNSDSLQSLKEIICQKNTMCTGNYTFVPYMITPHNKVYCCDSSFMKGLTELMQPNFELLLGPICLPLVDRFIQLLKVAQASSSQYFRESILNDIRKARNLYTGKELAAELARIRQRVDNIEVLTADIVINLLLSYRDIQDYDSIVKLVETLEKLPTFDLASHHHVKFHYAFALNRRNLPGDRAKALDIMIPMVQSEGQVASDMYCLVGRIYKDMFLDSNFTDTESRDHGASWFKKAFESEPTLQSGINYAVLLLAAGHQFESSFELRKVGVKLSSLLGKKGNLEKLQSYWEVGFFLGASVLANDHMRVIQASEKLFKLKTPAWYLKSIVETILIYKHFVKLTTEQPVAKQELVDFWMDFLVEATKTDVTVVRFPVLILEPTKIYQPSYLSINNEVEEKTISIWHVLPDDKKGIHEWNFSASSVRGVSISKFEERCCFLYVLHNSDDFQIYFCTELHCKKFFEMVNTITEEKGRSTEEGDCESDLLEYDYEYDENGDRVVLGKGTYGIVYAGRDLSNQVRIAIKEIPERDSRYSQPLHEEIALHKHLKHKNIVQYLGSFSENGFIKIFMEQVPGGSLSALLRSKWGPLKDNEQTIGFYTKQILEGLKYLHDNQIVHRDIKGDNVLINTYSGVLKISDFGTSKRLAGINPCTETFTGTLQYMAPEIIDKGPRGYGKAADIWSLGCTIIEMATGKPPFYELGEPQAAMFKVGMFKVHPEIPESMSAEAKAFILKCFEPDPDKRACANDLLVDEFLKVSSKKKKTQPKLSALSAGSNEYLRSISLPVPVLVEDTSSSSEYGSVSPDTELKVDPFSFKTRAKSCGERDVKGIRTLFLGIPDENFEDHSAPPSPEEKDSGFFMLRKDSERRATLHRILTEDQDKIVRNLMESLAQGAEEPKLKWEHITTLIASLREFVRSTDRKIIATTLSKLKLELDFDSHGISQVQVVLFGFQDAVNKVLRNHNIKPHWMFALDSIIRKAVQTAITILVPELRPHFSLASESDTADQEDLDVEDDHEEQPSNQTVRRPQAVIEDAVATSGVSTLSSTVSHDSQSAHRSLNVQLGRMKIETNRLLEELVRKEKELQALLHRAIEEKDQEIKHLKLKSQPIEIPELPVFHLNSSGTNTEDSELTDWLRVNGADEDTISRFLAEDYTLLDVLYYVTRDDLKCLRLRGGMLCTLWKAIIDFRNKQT

Chain of Serine/threonine-protein kinase PAK 5 (Homo sapiens) (Q9P286 whole entry, looked up, the tested form may be a part): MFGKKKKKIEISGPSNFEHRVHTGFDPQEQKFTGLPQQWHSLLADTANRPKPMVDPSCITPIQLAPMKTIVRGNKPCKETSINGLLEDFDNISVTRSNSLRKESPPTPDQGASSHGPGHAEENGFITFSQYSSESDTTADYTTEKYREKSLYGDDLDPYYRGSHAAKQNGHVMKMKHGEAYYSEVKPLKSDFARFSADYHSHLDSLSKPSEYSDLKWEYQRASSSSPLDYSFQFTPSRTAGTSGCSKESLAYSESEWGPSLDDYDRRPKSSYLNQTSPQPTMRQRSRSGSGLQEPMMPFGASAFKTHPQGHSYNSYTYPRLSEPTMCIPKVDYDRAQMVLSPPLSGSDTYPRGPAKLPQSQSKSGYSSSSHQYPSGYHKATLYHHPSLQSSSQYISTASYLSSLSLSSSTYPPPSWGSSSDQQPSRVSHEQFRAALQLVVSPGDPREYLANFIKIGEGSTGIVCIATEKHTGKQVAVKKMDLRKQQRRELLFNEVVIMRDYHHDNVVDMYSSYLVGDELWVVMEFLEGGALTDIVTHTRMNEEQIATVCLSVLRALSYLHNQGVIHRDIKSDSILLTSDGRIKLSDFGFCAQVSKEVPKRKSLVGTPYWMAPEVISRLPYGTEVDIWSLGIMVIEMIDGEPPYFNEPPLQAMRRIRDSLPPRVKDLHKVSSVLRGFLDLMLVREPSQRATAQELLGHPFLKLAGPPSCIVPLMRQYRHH
T2 sequence (P54619 whole entry): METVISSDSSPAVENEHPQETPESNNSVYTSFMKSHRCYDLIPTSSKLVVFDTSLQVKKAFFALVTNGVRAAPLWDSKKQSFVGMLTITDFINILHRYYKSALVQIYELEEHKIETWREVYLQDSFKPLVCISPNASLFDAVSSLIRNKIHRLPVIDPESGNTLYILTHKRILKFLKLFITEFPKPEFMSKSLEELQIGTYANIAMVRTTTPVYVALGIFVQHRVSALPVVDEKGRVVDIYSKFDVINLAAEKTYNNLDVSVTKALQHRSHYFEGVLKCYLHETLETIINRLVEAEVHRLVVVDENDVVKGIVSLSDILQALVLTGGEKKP
T2 sequence (Q13131 whole entry partner): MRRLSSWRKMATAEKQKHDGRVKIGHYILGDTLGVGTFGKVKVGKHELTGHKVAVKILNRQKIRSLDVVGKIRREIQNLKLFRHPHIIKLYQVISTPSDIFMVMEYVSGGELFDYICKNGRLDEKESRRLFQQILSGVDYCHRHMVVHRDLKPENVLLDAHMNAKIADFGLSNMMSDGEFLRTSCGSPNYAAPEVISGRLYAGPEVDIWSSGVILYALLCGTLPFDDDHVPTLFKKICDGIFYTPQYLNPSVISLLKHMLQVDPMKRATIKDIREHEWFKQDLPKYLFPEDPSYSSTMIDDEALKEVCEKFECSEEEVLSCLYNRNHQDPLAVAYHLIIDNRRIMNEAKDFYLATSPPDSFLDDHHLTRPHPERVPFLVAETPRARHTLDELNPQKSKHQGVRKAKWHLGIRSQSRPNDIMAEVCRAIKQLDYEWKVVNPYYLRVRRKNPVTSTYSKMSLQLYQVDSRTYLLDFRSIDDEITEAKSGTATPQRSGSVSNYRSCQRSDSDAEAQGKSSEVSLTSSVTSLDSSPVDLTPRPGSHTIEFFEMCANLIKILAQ
T2 sequence (Q9Y478 2-270 partner limits assumed): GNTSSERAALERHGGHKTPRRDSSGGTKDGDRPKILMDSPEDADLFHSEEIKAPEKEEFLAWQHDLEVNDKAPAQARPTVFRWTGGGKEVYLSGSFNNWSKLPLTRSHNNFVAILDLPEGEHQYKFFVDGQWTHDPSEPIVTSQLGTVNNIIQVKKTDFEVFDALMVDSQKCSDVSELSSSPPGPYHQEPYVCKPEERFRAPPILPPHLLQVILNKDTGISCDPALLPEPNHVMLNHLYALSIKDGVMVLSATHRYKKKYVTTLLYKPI
Chain of Activated CDC42 kinase 1 (Homo sapiens) (Q07912 whole entry, looked up): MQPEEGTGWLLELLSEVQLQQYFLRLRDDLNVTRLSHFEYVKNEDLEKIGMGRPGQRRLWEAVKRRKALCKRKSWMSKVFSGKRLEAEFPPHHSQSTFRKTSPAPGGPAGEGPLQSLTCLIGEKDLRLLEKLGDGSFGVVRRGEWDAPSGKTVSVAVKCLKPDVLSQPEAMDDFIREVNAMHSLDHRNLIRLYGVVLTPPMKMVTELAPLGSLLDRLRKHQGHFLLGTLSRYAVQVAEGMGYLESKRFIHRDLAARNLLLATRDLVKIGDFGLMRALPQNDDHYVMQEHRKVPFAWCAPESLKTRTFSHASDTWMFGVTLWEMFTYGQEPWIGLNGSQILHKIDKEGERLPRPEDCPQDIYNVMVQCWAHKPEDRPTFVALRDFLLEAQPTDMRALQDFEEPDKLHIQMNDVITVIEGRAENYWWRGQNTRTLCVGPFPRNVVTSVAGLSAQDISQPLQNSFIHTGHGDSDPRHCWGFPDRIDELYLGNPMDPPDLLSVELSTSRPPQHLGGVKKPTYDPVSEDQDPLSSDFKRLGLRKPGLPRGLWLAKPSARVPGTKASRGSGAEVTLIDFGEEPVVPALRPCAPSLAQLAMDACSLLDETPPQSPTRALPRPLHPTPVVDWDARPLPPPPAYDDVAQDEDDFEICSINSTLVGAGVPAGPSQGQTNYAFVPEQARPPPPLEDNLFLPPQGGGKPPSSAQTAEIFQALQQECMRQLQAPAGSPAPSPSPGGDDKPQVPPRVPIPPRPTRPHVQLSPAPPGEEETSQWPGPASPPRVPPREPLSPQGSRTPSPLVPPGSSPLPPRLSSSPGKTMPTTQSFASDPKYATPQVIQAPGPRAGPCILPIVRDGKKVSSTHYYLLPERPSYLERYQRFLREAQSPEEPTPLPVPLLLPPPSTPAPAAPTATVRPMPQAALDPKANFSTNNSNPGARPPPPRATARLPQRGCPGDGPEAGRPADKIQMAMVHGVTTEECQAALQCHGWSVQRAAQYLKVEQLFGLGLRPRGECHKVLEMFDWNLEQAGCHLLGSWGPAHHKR
Chain of ALK tyrosine kinase receptor (Homo sapiens) (Q9UM73 19-1620 limits assumed): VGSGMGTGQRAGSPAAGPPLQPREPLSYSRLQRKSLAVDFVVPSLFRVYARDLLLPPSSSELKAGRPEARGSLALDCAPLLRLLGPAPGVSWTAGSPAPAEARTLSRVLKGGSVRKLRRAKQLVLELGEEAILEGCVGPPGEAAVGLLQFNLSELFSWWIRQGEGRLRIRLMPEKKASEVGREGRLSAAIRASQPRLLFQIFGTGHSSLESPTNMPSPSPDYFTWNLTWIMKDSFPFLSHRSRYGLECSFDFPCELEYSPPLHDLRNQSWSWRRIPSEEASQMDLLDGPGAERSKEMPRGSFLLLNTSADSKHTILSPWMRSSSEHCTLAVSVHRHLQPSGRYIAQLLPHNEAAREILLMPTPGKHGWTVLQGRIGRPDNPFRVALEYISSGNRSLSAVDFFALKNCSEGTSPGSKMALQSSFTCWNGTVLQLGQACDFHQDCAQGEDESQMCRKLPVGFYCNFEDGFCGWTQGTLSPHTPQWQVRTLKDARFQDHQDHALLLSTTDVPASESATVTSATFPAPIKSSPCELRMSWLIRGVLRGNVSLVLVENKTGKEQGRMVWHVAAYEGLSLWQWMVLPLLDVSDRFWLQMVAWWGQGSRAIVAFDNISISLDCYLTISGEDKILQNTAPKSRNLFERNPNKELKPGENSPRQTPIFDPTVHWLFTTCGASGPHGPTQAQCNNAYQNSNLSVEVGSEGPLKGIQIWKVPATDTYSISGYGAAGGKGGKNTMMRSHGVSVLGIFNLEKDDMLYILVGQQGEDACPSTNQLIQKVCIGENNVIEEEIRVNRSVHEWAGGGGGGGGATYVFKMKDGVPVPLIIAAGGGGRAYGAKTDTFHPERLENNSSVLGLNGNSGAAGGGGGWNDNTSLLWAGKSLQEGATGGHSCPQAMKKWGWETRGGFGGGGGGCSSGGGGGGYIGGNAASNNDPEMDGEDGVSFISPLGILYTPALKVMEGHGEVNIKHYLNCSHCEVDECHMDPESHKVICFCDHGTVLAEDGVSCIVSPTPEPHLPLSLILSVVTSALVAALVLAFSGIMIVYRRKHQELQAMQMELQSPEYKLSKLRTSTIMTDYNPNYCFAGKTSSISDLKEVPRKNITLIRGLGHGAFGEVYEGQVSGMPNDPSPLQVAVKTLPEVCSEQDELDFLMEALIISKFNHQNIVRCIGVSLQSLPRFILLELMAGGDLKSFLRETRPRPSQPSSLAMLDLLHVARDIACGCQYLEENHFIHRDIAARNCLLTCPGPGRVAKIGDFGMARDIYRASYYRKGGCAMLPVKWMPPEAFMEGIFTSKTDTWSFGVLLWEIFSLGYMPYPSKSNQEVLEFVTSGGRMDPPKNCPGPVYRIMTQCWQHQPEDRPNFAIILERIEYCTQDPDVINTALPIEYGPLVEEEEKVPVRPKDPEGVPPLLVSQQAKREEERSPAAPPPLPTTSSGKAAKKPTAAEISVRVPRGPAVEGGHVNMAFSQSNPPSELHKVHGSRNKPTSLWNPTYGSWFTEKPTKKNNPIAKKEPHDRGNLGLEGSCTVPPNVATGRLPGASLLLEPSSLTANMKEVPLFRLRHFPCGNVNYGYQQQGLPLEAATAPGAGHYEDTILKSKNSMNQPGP

SMILES	residual activity [1] [%]	residual activity [2] [%]	residual activity [3] [%]	residual activity [4] [%]	residual activity [5] [%]	residual activity [6] [%]	residual activity [7] [%]	residual activity [8] [%]	residual activity [9] [%]	residual activity [10] [%]	residual activity [11] [%]	residual activity [12] [%]	residual activity [13] [%]	residual activity [14] [%]	residual activity [15] [%]	residual activity [16] [%]	residual activity [17] [%]	residual activity [18] [%]	residual activity [19] [%]	residual activity [20] [%]
O=C(c1cc2cc(O)ccc2[nH]1)c1cc2cc(O)ccc2[nH]1	71	30	83	52	64	24	68	58	111	16	1	13	3	65	20					
Cn1c2ccccc2c2c3c(c4c5ccccc5n(CCC#N)c4c21)CNC3=O	3	2	4	2	3	0	0	4	108	22	22	19	16	10	6	12	14	49	64	17
CN(C)S(=O)(=O)c1ccc2c(c1)/C(=C/c1cc3c([nH]1)CCCC3)C(=O)N2	74	69	76	50	13	8	44	29	111	43	29	45	37	10	3				56	
CCN(CC)CCNC(=O)c1c(C)[nH]c(/C=C2\C(=O)Nc3ccc(Cl)cc32)c1C	52	11	73	28	25	1	8	2	126	7	3	4	4	6	6	30	8	49	99	60
COc1ccc(CNC(=O)Nc2ncc([N+](=O)[O-])s2)cc1					77	55	70	64										110	109	
O=c1c(-c2ccc(F)cc2)c(-c2ccncc2)[nH]n1-c1ccc(Cl)cc1						66		65											22	100
COc1ccc2c(c1)c(C1=C(c3c[nH]c4ccccc34)C(=O)NC1=O)cn2CCCN(C)C					65	21	80	64		52	11	38	5	37	10			32	47	
NC(=O)c1ccc(-c2nc(-c3ccc4c(c3)OCCO4)c(-c3ccccn3)[nH]2)cc1	99	98			79	68	74	52	31	90	92				91				0	98
O=c1cc(N2CCOCC2)oc2c(-c3ccccc3)cccc12				77	76	58	73	53										59		
COc1ccc(COc2ccc(Cc3cnc(N)nc3N)cc2OC)cc1					79	68	74		120				82				100		119	
CCN1/C(=C/C(C)=O)Sc2ccc(OC)cc21					81	64			122	79	54						80			
Nc1nc(Nc2ccc(S(N)(=O)=O)cc2)nn1C(=O)c1c(F)cccc1F		17	79	34	50	9	77	38	100	58	11	47	15	4	7	71	24		47	102
N#C/C(=C\c1ccc(O)c(O)c1)C(=O)NCc1ccccc1					88	62				87	53	124	70	100	100		85	55		
NC(=O)c1cccc(-c2cc(Nc3ccc(OC(F)(F)F)cc3)ncn2)c1						86				99	93		83		90	92	84			90
CC(C)(C)c1nc2c3ccc(F)cc3c3c(=O)[nH]ccc3c2[nH]1				68	10	0	30	11		33	31	20	23	8	9					81
CC(C)[C@H](CO)Nc1nc(Nc2cc(N)cc(Cl)c2)c2ncn(C(C)C)c2n1			26	5	29	9			122			87	50	44	13	57	12		117	
O=C1NC(=O)C(c2cn(CCCn3ccnc3)c3ccccc23)=C1Nc1ccccc1		75			45	11	74	65	107	74	32	73	25		38				103	82
Nc1ncnc2c1cnn2-c1ccccc1			92	86	91	61	79			96	90		83	99	87	92		92		100
